Several values for one entry are separate records, joined by “and”; a condition that tells them apart may be missing. Identical values can stand only once. Results filed as inconclusive are left out. Where a call stands in place of a potency, no number is given. Activity calls are given as the source filed them. Unless noted, calls come from the whole dose curve.
Legend:
[1] = Cell Viability - BJ (AID 421); settings: BJ fibroblast viability, qHTS;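 note: potency is the fitted concentration of half-maximal effect; cells exposed to compound for 40 hours at 37 °C before readout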
Procedure, shortened: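 Luminescent ATP signal (CellTiter-Glo, 20 min at room temperature) served as the read-out of viable BJ cells after 40 hours of compound treatment. Responses were scaled between DMSO and 100 uM tamoxifen, and AC50 values were obtained by Hill modeling.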

[2] = Cell Viability - HepG2 (AID 433); settings: qHTS;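 note: potency is the fitted concentration of half-maximal effect; potency for ATP loss meaning cytotoxicity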
Procedure, shortened: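 HepG2 cells, 1500 per well, treated 40 hr at 37 °C in complete medium; viability from intracellular ATP by CellTiter-Glo luminescence. Normalized to DMSO and 100 uM tamoxifen; AC50 from Hill fit of qHTS concentration-response.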

[3] = Cell Viability - N2a (AID 540; active = well fitted cell-killing curve with a large enough effect; note: nearly all actives have a fitted effect of over 45% in size); settings: N2a mouse neuroblastoma cell viability; activity change, negative = cytotoxicity: at 92.2 µM (top of the series)
Procedure, shortened: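 Mouse neuroblastoma N2a cells, 1500/well, exposed to compounds 40 h at 37 °C in complete medium. Viability measured as cellular ATP by CellTiter-Glo luminescence; AC50 from Hill fits of concentration-response.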

[4] = MultiTox-Fluor Cytotoxicity Assay - LYMP1-001 - Live Cells (AID 947; active = well fitted cell-killing curve with a large enough effect); settings: LYMP1-001 lymphoblastoid cells, live-cell protease fluorescence viability; series mostly up to 92.2 µM
[5] = biological target: Bile acid receptor (Homo sapiens) (UniProt Q96RI1); experiment: qHTS assay for small molecule agonists of farnesoid X receptor signaling (AID 588527); settings: HEK293T FXR-UAS-bla, beta-lactamase ratio, 16 h; stronger effect = higher value
Procedure, shortened: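 FXR-UAS-bla HEK293T, 10% dialyzed FBS; cpds up to 92 uM titration, 16 h 37 C; CCF4 dye 2 h RT; fluorescence. Normalized to chenodeoxycholic acid 100 uM (100%) and DMSO (0%); Hill fit gives EC50, efficacy.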

[6] = biological target: Glucocorticoid receptor (Homo sapiens) (UniProt P04150); experiment: qHTS assay for small molecule agonists of glucocorticoid receptor signaling (AID 588532; active = well fitted curve in the direction sought with a large enough effect in the signal ratio, with a control signal flat; the % refers to the signal ratio); settings: HeLa MMTV-bla, beta-lactamase ratio, agonist, 18 h; stronger effect = higher value; percent of dexamethasone control, DMSO zero
Procedure, shortened: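 MMTV-bla HeLa beta-lactamase reporter cells in 1% charcoal/dextran FBS medium, compounds up to 92 uM for 18 h at 37 C, CCF4 readout; normalized to 0.1 uM dexamethasone (100%), EC50 and efficacy from Hill fits.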

[7] = biological target: Peroxisome proliferator-activated receptor delta (Homo sapiens) (UniProt Q03181); experiment: qHTS assay for small molecule agonists of peroxisome proliferator-activated receptor delta signaling (AID 588534); settings: HEK293T PPARdelta-UAS-bla, beta-lactamase ratio, 18 h; series mostly up to 76.7 µM
Procedure, shortened: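 Cells carrying a PPAR-delta beta-lactamase reporter were treated with compounds for 18 h at 37 °C in agonist mode. CCF4 fluorescence was read after 2 h; EC50 and efficacy from Hill fits.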

[8] = qHTS assay for small molecule antagonists of peroxisome proliferator-activated receptor delta signaling (AID 588535; active = well fitted inhibition curve with a large enough effect in the signal ratio, with a control signal flat, not every such curve was filed as active; the % refers to the signal ratio;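 for max response: cells co-treated with a PPAR-delta agonist as stimulator during compound exposure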); settings: HEK293T PPARd-UAS-bla, beta-lactamase FRET ratio, 18 h; 460 nm channel
Procedure, shortened: (§1)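 Antagonist-mode beta-lactamase reporter (GeneBLAzer PPAR-delta-UAS-bla) in HEK293T cells, 2% charcoal/dextran FBS, 4000 cells/well. Compound titrations, 18 h at 37 C; CCF4 ratio read, IC50 and efficacy from Hill fits.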

[9] = biological target: Peroxisome proliferator-activated receptor delta (Homo sapiens) (UniProt Q03181); experiment: as above; settings: HEK293T PPARd-UAS-bla, beta-lactamase FRET ratio, 18 h; series mostly up to 76.7 µM
Procedure, shortened: as §1

[10] = biological target: Peroxisome proliferator-activated receptor gamma (Homo sapiens) (UniProt P37231); experiment: qHTS assay for small molecule agonists of peroxisome proliferator-activated receptor gamma signaling (AID 588536; active = well fitted curve in the direction sought with a large enough effect in the signal ratio, with a control signal flat, not every such curve was filed as active; the % refers to the signal ratio); settings: HEK293 PPARg-UAS-bla, beta-lactamase ratio, 16 h, percent of rosiglitazone response, DMSO as zero; series mostly up to 76.7 µM
Procedure, shortened: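 PPAR-gamma-UAS-bla HEK293 cells in medium with 1% charcoal/dextran-treated FBS were exposed to compounds for 16 h at 37 C. Beta-lactamase activity was read with CCF4 substrate (405 nm excitation, 460/530 nm emission).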

[11] = biological target: Vitamin D3 receptor (Homo sapiens) (UniProt P11473); experiment: qHTS assay for small molecule antagonists of vitamin D receptor signaling (AID 588541); settings: HEK293T VDR-UAS-bla, beta-lactamase ratio, antagonist mode; series mostly up to 76.7 µM;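 note: receptor activated by calcitriol during compound treatment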
Procedure, shortened: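 VDR-UAS-bla HEK293T cells in 2% charcoal-stripped FBS were stimulated with 1-alpha,25-dihydroxyvitamin D3 (3 nM final) plus compound for 16 h at 37 C. The beta-lactamase CCF4 readout was normalized to 50 nM agonist and DMSO, and Hill fits gave IC50.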

[12] = biological target: Thyroid hormone receptor beta (Homo sapiens) (UniProt P10828); experiment: qHTS assay for small molecule antagonists of thyroid hormone receptor beta signaling (AID 588547; active = well fitted inhibition curve with a large enough effect in the signal ratio, with a control signal flat, not every such curve was filed as active; the % refers to the signal ratio;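 note: cells stimulated with 0.4 nM T3 agonist during compound exposure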); settings: TR-UAS-bla HEK293, beta-lactamase ratio, antagonist mode, 18 h
Procedure, shortened: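 TR-UAS-bla GripTite HEK293 cells in 2% charcoal/dextran FBS medium; compounds 0.59 nM to 92 uM with T3 at 0.4nM final, 18 h at 37 C. Beta-lactamase read by CCF4 fluorescence (460/530 nm); Hill fits gave IC50 and efficacy.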

[13] = qHTS assay for small molecule agonists of the antioxidant response element (ARE) signaling pathway (AID 651741; active = well fitted activation curve with a large enough effect in the signal ratio; the % refers to the signal ratio; note: potency is the fitted concentration of half-maximal effect); settings: HepG2 ARE-bla reporter, beta-lactamase FRET ratio, 16 h; series mostly up to 96 µM
Procedure, shortened: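 CellSensor ARE-bla HepG2 cells (2,000/well) carrying ARE-driven beta-lactamase, exposed 16 h at 37 C. LiveBLAzer B/G FRET substrate added for 2 h at room temperature; fluorescence intensity read.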

[14] = biological target: Glucocorticoid receptor (Homo sapiens) (UniProt P04150); experiment: qHTS assay for small molecule antagonists of glucocorticoid receptor signaling (AID 588533; active = well fitted inhibition curve with a large enough effect in the signal ratio, with a control signal flat, not every such curve was filed as active; the % refers to the signal ratio); settings: HeLa MMTV-bla, GRE beta-lactamase ratio, antagonist mode, 18 h; series mostly up to 76.8 µM
Procedure, shortened: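 Antagonist-mode qHTS: compound titrations added to GRE-bla HeLa cells, then dexamethasone 2 nM final; 18 h, 37 C. CCF4 FRET fluorescence normalized to dexamethasone and DMSO; IC50 from Hill fit.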

[15] = qHTS assay for small molecule disruptors of the mitochondrial membrane potential - 1 hr assay (AID 651754); settings: series mostly up to 92.2 µM; note: nearly all actives have a fitted effect of over 35% in size
Procedure, shortened: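 HepG2 cells, attached overnight, were exposed to compound for 1 hr at 37C, then stained 30 min with a potentiometric dye. Ratio of red aggregate (590nm) to green monomer (535nm) fluorescence reports membrane potential; collapse shifts signal toward green.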

[16] = qHTS assay for small molecule activators of the p53 signaling pathway (AID 651743; active = well fitted activation curve with a large enough effect in the signal ratio, not every such curve was filed as active; the % refers to the signal ratio; note: potency is the fitted concentration of half-maximal effect); settings: HCT-116 p53RE-bla, beta-lactamase FRET ratio, 16 h; activation: stronger effect = higher value
Procedure, shortened: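 p53RE-bla HCT-116 cells carrying a beta-lactamase reporter under p53 response elements were exposed to compounds for 16 hours at 37 C. Reporter activity read as fluorescence after 2 hours at room temperature with LiveBLAzer B/G FRET substrate.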

[17] = biological target: Peroxisome proliferator-activated receptor gamma (Homo sapiens) (UniProt P37231); experiment: qHTS assay for small molecule antagonists of peroxisome proliferator-activated receptor gamma signaling (AID 588537; active = well fitted inhibition curve with a large enough effect in the signal ratio, with a control signal flat, not every such curve was filed as active; the % refers to the signal ratio;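 note: reporter cells co-stimulated with 50 nM rosiglitazone agonist during compound treatment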); settings: HEK293 PPARg-UAS-bla, beta-lactamase ratio, antagonist mode; series mostly up to 76.8 µM
Procedure, shortened: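 PPARγ-UAS-bla HEK293 cells (3000/well) in 1% charcoal/dextran-stripped FBS are treated with compound, then stimulated with 50 nM rosiglitazone for 16 h at 37 °C. Read-out is CCF4 β-lactamase fluorescence after 2 h at RT. IC50 comes from Hill fits normalised to rosiglitazone and DMSO.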

[18] = biological target: Thyroid hormone receptor beta (Homo sapiens) (UniProt P10828); experiment: qHTS assay for small molecule agonists of thyroid hormone receptor beta signaling (AID 588545); settings: TR-UAS-bla GripTite HEK 293, beta-lactamase ratio, agonist mode, 18 h; series mostly up to 76.7 µM
Procedure, shortened: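 TR-UAS-bla-GripTite HEK 293 cells in medium with 2% charcoal/dextran FBS, 0.1 mM NEAA and 1 mM sodium pyruvate were treated with titrated compounds for 18 hrs at 37 C. Beta-lactamase reporter was read with CCF4 dye (ex 405, em 460/530 nm); EC50 from Hill fits.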

[19] = Cell Viability - MRC5 (AID 434); settings: MRC5 lung fibroblast viability, qHTS;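 note: potency is the fitted concentration of half-maximal effect; potency reflects cytotoxicity seen as loss of intracellular ATP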
Procedure, shortened: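 MRC5 normal human lung fibroblasts, 1500 cells/well, exposed to compound for 40 hr at 37 C. Cellular ATP was read by CellTiter-Glo luminescence; data normalized to DMSO and 100 uM tamoxifen, with AC50 from Hill fits.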

[20] = biological target: Estrogen receptor (Homo sapiens) (UniProt P03372); experiment: qHTS assay for small molecule antagonists of estrogen receptor alpha signaling (AID 588513; active = well fitted curve in the direction sought with a large enough effect in the signal ratio, with a control signal flat, not every such curve was filed as active; the % refers to the signal ratio); settings: ER-alpha-UAS-bla HEK293, beta-lactamase ratio, antagonist mode; series mostly up to 76.9 µM
Procedure, shortened: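 ER-alpha-UAS-bla GripTite HEK 293 cells in 2% charcoal/dextran-treated FBS medium; compounds titrated (1:2, duplicate), then stimulated with 0.5 nM 17-beta-estradiol for 18 h at 37C. CCF4 beta-lactamase fluorescence; Hill-fit IC50 and efficacy.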

Chain of Peroxisome proliferator-activated receptor gamma (Homo sapiens) (P37231 whole entry, looked up): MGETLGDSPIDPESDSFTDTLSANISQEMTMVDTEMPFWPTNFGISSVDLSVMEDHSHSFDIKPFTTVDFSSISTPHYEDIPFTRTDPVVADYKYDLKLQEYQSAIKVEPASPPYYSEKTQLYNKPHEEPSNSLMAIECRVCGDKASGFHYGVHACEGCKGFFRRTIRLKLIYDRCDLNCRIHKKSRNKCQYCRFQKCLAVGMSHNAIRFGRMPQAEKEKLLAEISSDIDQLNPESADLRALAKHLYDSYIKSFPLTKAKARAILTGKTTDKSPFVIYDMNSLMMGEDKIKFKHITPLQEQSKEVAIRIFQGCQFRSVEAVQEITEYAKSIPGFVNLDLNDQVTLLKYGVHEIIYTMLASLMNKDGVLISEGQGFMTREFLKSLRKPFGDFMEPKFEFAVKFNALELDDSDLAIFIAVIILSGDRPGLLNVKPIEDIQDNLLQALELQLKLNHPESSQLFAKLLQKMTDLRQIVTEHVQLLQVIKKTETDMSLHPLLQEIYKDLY
Chain of Bile acid receptor (Homo sapiens) (Q96RI1 whole entry, looked up): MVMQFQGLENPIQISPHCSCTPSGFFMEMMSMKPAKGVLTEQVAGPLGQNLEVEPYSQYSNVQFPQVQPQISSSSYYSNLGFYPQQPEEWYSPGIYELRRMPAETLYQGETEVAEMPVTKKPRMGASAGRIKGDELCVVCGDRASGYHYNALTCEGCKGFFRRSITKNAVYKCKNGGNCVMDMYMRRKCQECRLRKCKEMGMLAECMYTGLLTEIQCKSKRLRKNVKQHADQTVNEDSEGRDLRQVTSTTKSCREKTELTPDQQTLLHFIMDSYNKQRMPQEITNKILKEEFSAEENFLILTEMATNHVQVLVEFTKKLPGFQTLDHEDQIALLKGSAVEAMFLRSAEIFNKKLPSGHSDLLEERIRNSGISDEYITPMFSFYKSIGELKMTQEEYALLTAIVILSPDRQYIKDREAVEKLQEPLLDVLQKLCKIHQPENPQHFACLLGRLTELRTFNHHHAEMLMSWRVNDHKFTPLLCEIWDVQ
Chain of Vitamin D3 receptor (Homo sapiens) (P11473 whole entry, looked up): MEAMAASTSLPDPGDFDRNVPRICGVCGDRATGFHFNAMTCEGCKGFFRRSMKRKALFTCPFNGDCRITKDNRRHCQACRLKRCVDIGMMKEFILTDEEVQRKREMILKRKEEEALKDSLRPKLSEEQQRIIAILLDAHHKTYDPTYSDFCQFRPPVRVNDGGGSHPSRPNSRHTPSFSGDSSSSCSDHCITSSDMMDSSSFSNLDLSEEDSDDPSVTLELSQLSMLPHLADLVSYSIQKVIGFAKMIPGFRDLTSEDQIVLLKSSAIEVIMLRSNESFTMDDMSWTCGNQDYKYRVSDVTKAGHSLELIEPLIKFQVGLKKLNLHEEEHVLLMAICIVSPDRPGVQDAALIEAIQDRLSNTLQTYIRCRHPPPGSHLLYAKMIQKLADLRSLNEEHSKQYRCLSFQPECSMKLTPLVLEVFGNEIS
Chain of Peroxisome proliferator-activated receptor delta (Homo sapiens) (Q03181 whole entry, looked up): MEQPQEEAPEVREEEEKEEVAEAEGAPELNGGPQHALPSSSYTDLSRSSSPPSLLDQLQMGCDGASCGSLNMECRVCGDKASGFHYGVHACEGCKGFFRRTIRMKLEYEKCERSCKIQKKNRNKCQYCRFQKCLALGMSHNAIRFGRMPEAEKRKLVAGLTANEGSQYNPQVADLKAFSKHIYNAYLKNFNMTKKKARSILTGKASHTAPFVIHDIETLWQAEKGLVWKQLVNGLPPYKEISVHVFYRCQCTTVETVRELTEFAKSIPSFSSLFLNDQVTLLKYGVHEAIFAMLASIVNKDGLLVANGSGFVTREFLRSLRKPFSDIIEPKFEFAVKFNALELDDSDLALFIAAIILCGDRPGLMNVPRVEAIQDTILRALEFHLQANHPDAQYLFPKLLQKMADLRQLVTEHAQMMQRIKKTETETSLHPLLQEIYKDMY
Chain of Thyroid hormone receptor beta (Homo sapiens) (P10828 whole entry, looked up): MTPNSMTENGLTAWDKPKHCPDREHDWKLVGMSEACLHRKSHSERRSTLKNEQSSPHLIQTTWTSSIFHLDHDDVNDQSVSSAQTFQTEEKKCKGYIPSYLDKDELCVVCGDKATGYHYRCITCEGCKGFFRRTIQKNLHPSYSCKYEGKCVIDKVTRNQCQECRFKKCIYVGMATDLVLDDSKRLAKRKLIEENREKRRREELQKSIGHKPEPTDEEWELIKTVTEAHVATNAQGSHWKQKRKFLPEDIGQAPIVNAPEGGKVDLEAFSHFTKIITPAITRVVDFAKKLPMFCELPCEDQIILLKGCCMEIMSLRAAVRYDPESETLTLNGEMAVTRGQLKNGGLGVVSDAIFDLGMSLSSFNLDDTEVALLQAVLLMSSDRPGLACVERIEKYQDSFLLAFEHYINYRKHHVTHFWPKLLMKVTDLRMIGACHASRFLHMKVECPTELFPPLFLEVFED
Chain of Glucocorticoid receptor (Homo sapiens) (P04150 whole entry, looked up): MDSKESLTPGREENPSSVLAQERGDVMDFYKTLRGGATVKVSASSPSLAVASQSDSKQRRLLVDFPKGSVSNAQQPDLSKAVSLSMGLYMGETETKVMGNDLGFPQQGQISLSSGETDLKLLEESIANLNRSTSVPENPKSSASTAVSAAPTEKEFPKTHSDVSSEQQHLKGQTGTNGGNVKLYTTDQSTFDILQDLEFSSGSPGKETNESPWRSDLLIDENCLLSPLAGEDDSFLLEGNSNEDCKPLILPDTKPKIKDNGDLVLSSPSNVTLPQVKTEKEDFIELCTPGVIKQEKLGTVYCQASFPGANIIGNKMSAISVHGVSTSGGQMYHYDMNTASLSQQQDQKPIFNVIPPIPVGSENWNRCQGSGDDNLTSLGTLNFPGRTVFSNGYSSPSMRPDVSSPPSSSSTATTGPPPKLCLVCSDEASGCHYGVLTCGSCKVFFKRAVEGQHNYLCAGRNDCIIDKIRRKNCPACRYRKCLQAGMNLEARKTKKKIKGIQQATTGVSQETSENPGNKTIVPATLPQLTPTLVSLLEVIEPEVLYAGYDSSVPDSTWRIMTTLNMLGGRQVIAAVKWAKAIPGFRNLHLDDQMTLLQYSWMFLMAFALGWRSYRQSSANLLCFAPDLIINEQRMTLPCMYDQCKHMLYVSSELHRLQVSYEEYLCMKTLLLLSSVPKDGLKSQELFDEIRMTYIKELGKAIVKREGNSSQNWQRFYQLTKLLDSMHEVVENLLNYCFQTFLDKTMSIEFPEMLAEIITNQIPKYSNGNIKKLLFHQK
Chain of Estrogen receptor (Homo sapiens) (P03372 whole entry, looked up): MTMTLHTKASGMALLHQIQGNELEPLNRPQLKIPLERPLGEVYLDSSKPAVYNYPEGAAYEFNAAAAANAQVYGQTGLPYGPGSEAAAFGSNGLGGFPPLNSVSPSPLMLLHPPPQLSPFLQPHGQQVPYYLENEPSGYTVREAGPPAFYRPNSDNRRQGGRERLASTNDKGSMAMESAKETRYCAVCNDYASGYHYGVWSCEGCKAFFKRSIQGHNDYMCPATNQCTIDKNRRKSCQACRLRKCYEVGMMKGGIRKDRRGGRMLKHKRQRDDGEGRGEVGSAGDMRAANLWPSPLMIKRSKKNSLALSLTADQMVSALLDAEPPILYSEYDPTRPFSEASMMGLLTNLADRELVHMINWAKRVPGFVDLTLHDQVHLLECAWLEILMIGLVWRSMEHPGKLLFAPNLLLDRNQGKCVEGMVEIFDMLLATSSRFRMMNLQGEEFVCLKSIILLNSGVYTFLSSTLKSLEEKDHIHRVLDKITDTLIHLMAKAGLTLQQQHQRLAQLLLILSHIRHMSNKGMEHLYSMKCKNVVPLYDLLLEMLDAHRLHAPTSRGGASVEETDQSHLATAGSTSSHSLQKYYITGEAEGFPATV

## ClCCCCl
[1]
  Potency: > 92 µM (inactive)
[2]
  Potency: > 92 µM (inactive)
[3]
  Potency: inactive
[4]
  outcome: inactive
[5]
  activation: 1.98% (inactive)
[6]
  activation: -8% (inactive)
[7]
  outcome: inactive
[8]
  max response: 23.7%
[9]
  outcome: inactive
[10]
  outcome: inactive
[11]
  outcome: inactive
[12]
  activity change % (negative = inhibition): 17.8% (inactive)
[13]
  Potency: inactive

## CCCCOC(=O)c1ccccc1N
[1]
  Potency: > 92 µM (inactive)
[2]
  Potency: > 92 µM (inactive)
[3]
  Potency: inactive
[4]
  outcome: inactive
[5]
  activation: 0.511% (inactive)
[6]
  activation: -1.38% (inactive)
[14]
  outcome: inactive
[7]
  outcome: inactive
[8]
  max response: -36.1%
[9]
  outcome: inactive
[10]
  outcome: inactive
[11]
  outcome: inactive
[15]
  Potency: inactive

## Nc1ccc(Oc2ccc(N)cc2)cc1
[1]
  Potency: > 92 µM (inactive)
[2]
  Potency: > 92 µM (inactive)
[3]
  Potency: inactive
[6]
  activation: -1.85% (inactive) and -6.36% (inactive)
[7]
  outcome: inactive
[8]
  max response: 31.7%
[9]
  outcome: inactive
[10]
  outcome: inactive
[13]
  Potency: inactive
[16]
  activation: -4.54% (inactive) and -10.7% (inactive)
[15]
  Potency: inactive

## CC(C)(Cl)[N+](=O)[O-]
[1]
  Potency: > 92 µM (inactive)
[2]
  Potency: > 92 µM (inactive)
[3]
  Potency: inactive
[4]
  outcome: inactive
[5]
  activation: 0.224% (inactive)
[6]
  activation: -3.18% (inactive)
[7]
  outcome: inactive
[10]
  outcome: inactive
[17]
  Potency: inactive
[11]
  outcome: inactive
[18]
  Potency: inactive
[12]
  activity change % (negative = inhibition): 9.2% (inactive)
[13]
  Potency: inactive
[16]
  activation: 3.96% (inactive)
[15]
  Potency: inactive

## CC(C#N)CCC#N (stereo unspecified)
[1]
  Potency: > 92 µM (inactive)
[19]
  Potency: > 92 µM (inactive)
[3]
  Potency: inactive
[4]
  outcome: inactive
[20]
  Potency: inactive
[6]
  activation: 5.21% (inactive)
[14]
  outcome: inactive
[7]
  outcome: inactive
[8]
  max response: 27.1%
[10]
  outcome: inactive
[17]
  Potency: inactive
[11]
  outcome: inactive
[18]
  Potency: inactive
[13]
  Potency: inactive
[16]
  activation: -0.507% (inactive)

## CNC(=O)O/N=C/C(C)(C)S(C)=O (stereo unspecified)
[1]
  Potency: > 92 µM (inactive)
[19]
  Potency: > 92 µM (inactive)
[4]
  outcome: inactive
[20]
  Potency: inactive
[5]
  activation: -0.355% (inactive) and 3.36% (inactive)
[6]
  activation: 15.3% (inactive) and 5.05% (inactive)
[14]
  outcome: inactive
[7]
  outcome: inactive
[8]
  max response: 8.11% and 9.71%
[9]
  outcome: inactive
[10]
  outcome: inactive
[17]
  Potency: inactive
[12]
  activity change % (negative = inhibition): 6.05% (inactive) and 1.68% (inactive)
[16]
  activation: -0.482% (inactive) and 5.01% (inactive)
[15]
  Potency: inactive

## COC(=O)Nc1nc2ccccc2[nH]1
[1]
  Potency: > 92 µM (inactive)
[2]
  Potency: > 92 µM (inactive)
[3]
  Potency: inactive
[4]
  outcome: inactive
[6]
  activation: -11.7% (inactive)
[7]
  outcome: inactive
[8]
  max response: -45%
[10]
  outcome: inactive
[17]
  Potency: inactive
[11]
  outcome: inactive
[12]
  activity change % (negative = inhibition): -22.5% (inactive) and -22.8% (inactive)
[13]
  Potency: 61.1 µM (active)
[16]
  Potency: 10 µM (active) and 12.6 µM (active)
[15]
  Potency: inactive

From PubChem BioAssay (NCATS)
